Bioassay records from PubChem BioAssay.
RORg inh – qHTS for inhibitors of ROR gamma transcriptional activity; 5.4% of 310,000 active; Nuclear receptor ROR-gamma (Mus musculus), P51450; AID 2551, 2010; Drosophila S2 Gal4-RORgamma UAS-luciferase reporter, 20 h; Potency, µM (highest dose often 53.6 µM), most hits filed as inhibitors; further: nearly all actives have a fitted effect of over 60% in size
Target sequence (P51450 whole entry, looked up, the tested form may be a part): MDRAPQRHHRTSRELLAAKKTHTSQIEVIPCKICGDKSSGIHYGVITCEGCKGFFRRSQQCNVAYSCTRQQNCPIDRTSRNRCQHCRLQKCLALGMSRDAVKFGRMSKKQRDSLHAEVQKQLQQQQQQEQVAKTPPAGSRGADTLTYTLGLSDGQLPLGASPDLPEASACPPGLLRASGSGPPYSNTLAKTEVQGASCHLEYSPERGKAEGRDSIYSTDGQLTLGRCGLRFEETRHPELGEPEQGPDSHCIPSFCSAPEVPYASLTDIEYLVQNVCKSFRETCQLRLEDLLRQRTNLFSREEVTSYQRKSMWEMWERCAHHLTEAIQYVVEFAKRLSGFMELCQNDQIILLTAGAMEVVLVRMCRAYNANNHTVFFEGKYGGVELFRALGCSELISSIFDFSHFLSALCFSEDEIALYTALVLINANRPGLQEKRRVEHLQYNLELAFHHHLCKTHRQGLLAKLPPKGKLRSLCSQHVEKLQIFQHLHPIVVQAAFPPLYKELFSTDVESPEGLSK
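Luciferase reporter read in Schneider cells carrying Gal4-RORγ (mouse) and UAS-Photinus luciferase; cells given compound 1 h before 700 uM copper sulfate induction, then incubated 20 h at ambient temperature.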
GLP1R cytotox – qHTS of GLP-1 Receptor Inverse Agonists: Cytotox Screen; HEK293 cAMP-luciferase reporter cells, luminescence, 24 h; 0.13% of 410,000 active; AID 624418, 2012; Potency, µM (highest dose often 38.3 µM), usual class: inhibitors;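 further: loss of luciferase light is scored as toxicity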
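Step one: seed cells (200 cells/uL, DMEM with 10% Nu serum, 1% pen-strep). Step two: 12-hour incubation at 37 deg C. Step three: pin 23 nL compound, incubate 24 hr. Step four: add luciferase reagent, read luminescence 12 min later.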
GLP-1R agonist – qHTS of GLP-1 Receptor Agonists; Glucagon-like peptide 1 receptor (Homo sapiens), P43220; HEK293 GLP-1R CRE-luciferase, luminescence, 4-6 h; cells express a hypersensitive GLP-1R form; Potency, µM (doses to about 45.6 µM), hits mostly activators; 0.007% of 380,000 active
GLP-1R inv ag – qHTS of GLP-1 Receptor Inverse Agonists (Inhibition Mode); Glucagon-like peptide 1 receptor (Homo sapiens), P43220; 1.6% of 410,000 active; HEK293 GLP-1R CRE-luciferase, luminescence, 24 h; GLP-1R form is constitutively active; Potency, µM (doses to about 38.3 µM), most hits filed as inhibitors; further: nearly all actives have a fitted effect of over 55% in size
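Readout was luciferase luminescence, measured 12 min after detection reagent at room temperature. Beforehand, GLP-1R reporter HEK293 cells had sat 12 h, then received compounds for 24 hr at 37 deg C.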
VP16 counter – VP16 counterscreen qHTS for inhibitors of ROR gamma transcriptional activity. 3.5% of 310,000 active. Potency, µM (top dose mostly 53.6 µM), actives largely listed as inhibitors. Drosophila S2 Gal4-VP16 UAS-luciferase, luminescence, 20 h;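 further: Gal4-VP16 expression switched on by copper sulfate through the metallothionein promoter; nearly all actives have a fitted effect of over 50% in size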
Hits are given with their value; – = inactive; ? = inconclusive; · = no result shown; ! = not confirmed by another sample. A selection: hits, their analogues and other compounds. The true share with any hit is near 5.9%. The call rests on the fitted dose curve; in most records, active means well fitted curve in the direction sought with a large enough effect; inconclusive means small, poorly fitted or top-dose-only effect, or another doubt; inactive means no such curve, though single readings can be large; an effect the other way counts as inactive or inconclusive.

SMILES	RORg inh	GLP1R cytotox	GLP-1R agonist	GLP-1R inv ag	VP16 counter
Cc1nc2ccccc2c(=O)n1-c1nccs1	·	–	–	–	·
CC1CCC2(OC1)OC1CC3C4CC[C@@H]5CC(O)CC[C@@]5(C)C4CC(=O)[C@]3(C)C1C2C (stereo partly specified)	–	·	·	·	–
COc1cc2c(cc1O)[C@@H]1Cc3ccc(OC)c(O)c3CN1CC2	·	?	–	10µM	·
CN[C@H](C)Cc1ccccc1	·	·	–	·	·
CC(C)c1ccc(/C=N/NC(=O)c2nnn(-c3nonc3N)c2CSC2=NCCS2)cc1	15.8µM	?	–	?	?
Cc1ccccc1C(O)(Cc1ccccc1)C1CN2CCC1CC2 (stereo unspecified)	?	?	–	0.794µM	–
Cc1[nH]c(=O)n(C(C)(C)C)c(=O)c1Cl	–	·	·	·	–
CN(C)c1ccc(NC2=C(Cl)C(=O)c3ccccc3C2=O)cc1	15.8µM	?	–	?	?
[N-]=[N+]=[N-]	–	·	·	·	–
O=C(NNC(=O)C(c1ccccc1)c1ccccc1)c1ccccn1	5.6µM	?	–	?	?
Cc1nc([N+](=O)[O-])c(Sc2nc3ccc([N+](=O)[O-])cc3[nH]2)n1Cc1ccccc1	15.8µM	?	–	?	?
CC(C)CN1CC[C@@]2(CCCN(C(=O)Oc3ccccc3)C2)C1	–	·	·	·	–
Clc1ccc(-c2cn3nc4c(nc3n2)CCCC4)cc1	?	–	–	6.3µM	–
O=C(CCl)c1ccc(Oc2ccc(C(=O)CCl)cc2)cc1	?	·	–	·	?
COc1cccc(-c2nn(-c3ccc(C)cc3)cc2C(=O)N(C)CC(=O)Nc2cccc(F)c2)c1	·	?	–	7.08µM	·
CCn1ccnc1CN1CCCC(C(=O)c2cc(Cl)ccc2OC)C1 (stereo unspecified)	–	?	–	10µM	–
CCOC(=O)c1[nH]c2ccc(OC)cc2c1NC(=S)N1CCN(c2cccc(C)c2C)CC1	4.5µM	?	–	?	?
CN(C)P(=NC(=S)c1cccn1C)(N(C)C)N(C)C	7.9µM	–	–	–	16µM
CCCCOc1ccccc1C1CC(=O)Nc2cc(C)c(C)cc21 (stereo unspecified)	·	?	·	13µM	·
C[n+]1c2n(c3ccccc31)N=C(c1cc(C(C)(C)C)c(O)c(C(C)(C)C)c1)CS2	?	?	–	?	7.94µM
c1ccc(C2CO2)cc1 (stereo unspecified)	–	·	·	·	–
O=C(N/N=C/c1cccs1)c1cccc(S(=O)(=O)Nc2ccc(Cl)cc2)c1	3.98µM	?	–	?	5.62µM
COc1ccc(N2CCN(C(=O)c3cc(=O)[nH]c4ccccc34)CC2)cc1	?	–	–	–	–
O=C1NC(=O)C(CCc2ccncc2)(Cc2ccc3c(c2)OCO3)C(=O)N1CCc1ccccc1 (stereo unspecified)	?	–	–	–	–
O=C1Nc2ccccc2/C1=C/c1nc2ccccc2c(=O)n1-c1ccc(O)cc1	–	?	–	10µM	–
SMILES	RORg inh	GLP1R cytotox	GLP-1R agonist	GLP-1R inv ag	VP16 counter
O=C(CCc1ccccc1)NC(NC(=S)Nc1ccc(Cl)cc1)C(Cl)(Cl)Cl (stereo unspecified)	–	?	–	?	?
CCSC(=O)Cl	–	·	·	·	–
O=[N+]([O-])c1c(Nc2ccc(O)cc2)cc(Cl)c2nonc12	5.6µM	?	–	?	4.5µM
COc1ccccc1N1CCN(C(=O)c2sc3nc(C)nc(N4CCN(c5ccccn5)CC4)c3c2C)CC1	–	?	–	5.01µM	–
CCCC[N+]12C3CC(C(CC)[C@H]1O)[C@@H]1C(O)C4(C[C@@H]12)c1ccccc1N(C)C34 (stereo partly specified)	–	·	·	·	–
CN(C)C(=O)Nc1ccc(-n2nc(C(C)(C)C)oc2=O)c(Cl)c1	–	·	·	·	–
CN(c1ccc(O)cc1)c1ccc([N+](=O)[O-])c2nonc12	·	?	–	–	·
COc1ccc2[nH]c(C)c(CCNC(=S)Nc3cc(C)cc(C)c3)c2c1	2.24µM	?	–	?	11.2µM
CCCc1cc(-c2nc(N)ncc2-c2ccc3c(c2)OCCCO3)c(O)cc1OC	–	?	–	10µM	?
CCCCCCOc1ccc(CN2CCN(C)CC2)cc1	–	–	–	3.2µM	–
CCCCc1ncc(CN2CCCC(C(=O)c3ccc(SC)cc3)C2)[nH]1 (stereo unspecified)	11.2µM	–	–	?	–
O=c1[nH]c(=O)n(CCC2=CCCCC2)c(O)c1/C=N/Nc1ccccc1	?	–	–	?	20µM
Cc1cc(OC(=O)N(C)C)nn1C(=O)N(C)C	–	·	·	·	–
COc1ccc(C[C@@H]2NC[C@H](O)[C@@H]2OC(C)=O)cc1	0.32µM	·	·	·	0.04µM
CCOP(=O)(OCC)C(NC(=O)c1ccc(C)cc1)=C(Cl)Cl	–	–	–	–	–
N#CC(C#N)=C1C=CC=CN1/C(=C\c1ccco1)C(=O)c1ccc(Cl)cc1	5.01µM	–	–	5.62µM	1.12µM
O=c1ccc2cc(O[C@H]3OC(CO)C(O)C(O)C3O)c(O)cc2o1 (stereo partly specified)	–	·	·	·	–
COc1cc(-c2ccc(-[n+]3nc(-c4ccccc4)nn3-c3ccc([N+](=O)[O-])cc3)c(OC)c2)ccc1-[n+]1nc(-c2ccccc2)nn1-c1ccc([N+](=O)[O-])cc1	?	·	–	·	?
CCOc1ccc2nc(NC(=O)c3cccc(-c4cc5ccccc5oc4=O)c3)sc2c1	11.2µM	–	–	?	11.2µM
CCCNC(=O)c1cc2c(c(-c3cccc(-c4cc5ccccc5o4)c3)n1)[C@H](CCO)N(C(=O)NC(C)C)C2	·	–	–	?	·
COC1C=CC23c4cc5c(cc4CN(CC2O)C3C1)OCO5 (stereo unspecified)	3.16µM	·	·	·	1.26µM
Cn1nc([N+](=O)[O-])nc1Sc1cccc2cccnc12	11.2µM	?	–	?	17.8µM
O=Cc1cn(Cc2ccc([N+](=O)[O-])cc2)c2ccccc12	?	–	–	2.2µM	?
CN(Cc1cn(-c2ccccc2)nc1-c1ccc2c(c1)OCO2)Cc1nccn1C	11µM	?	–	?	11µM
CC[C@@H](O)C(C[C@@H](C)N(C)C)(c1ccccc1)c1ccccc1	·	·	–	·	·
SMILES	RORg inh	GLP1R cytotox	GLP-1R agonist	GLP-1R inv ag	VP16 counter
CC(C)CNP(=S)(c1ccccc1)C(C)(C)C (stereo unspecified)	7.94µM	–	–	?	?
COc1ccc(CN2CCCC(C(=O)c3cccc(Cl)c3)C2)cc1 (stereo unspecified)	–	–	–	?	–
CCN(CC)CCCCN1c2ccccc2Oc2ccc(Cl)cc21	–	·	·	·	–
Cc1nc2ccccc2c(=O)n1-c1ccncc1	–	–	–	–	–
O=C(/C=C/c1ccccc1)C1C(=O)c2ccccc2C1=O	?	–	–	–	8.9µM
CSc1ncc(CN2CCCC(C(=O)c3cccc(Cl)c3)C2)cn1 (stereo unspecified)	–	–	–	?	–
COP(=O)(OC)O/C(=C\Cl)c1cc(Cl)c(Cl)cc1Cl	–	·	·	·	?
O=[N+]([O-])c1ccc(-c2[se]c3ccccc3c2I)cc1	–	·	·	·	–
